This is a sample that favours compounds with a hit; in the whole collection about 8.1% have one here.
SW480 rerep: A quantitative high throughput screen for small molecules that induce DNA re-replication in SW480 colon adenocarcinoma cells; SW480 DNA re-replication, Hoechst DNA content imaging, 48 h; Potency, µM (top dose mostly 46.1 µM), without a hit: top-dose re-replication activation, actives largely listed as activators; actives 1.8% (n = 340,000); also: % of control where 0% means no effect; nearly all actives have a fitted effect of over 55% in size
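Hoechst fluorescence of nuclei (405 nm excitation, 500-530 nm emission) measured by plate-scanning imager after 48 hr compound exposure at 37 C; re-replication scored as increased number of nuclei with elevated intensity.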
KB-3-1 cytotox: qHTS assay for MDR1-selective chemotherapeutics: Primary screen using the parental adenocarcinoma cell KB-3-1; AID 1347075, 2019; KB-3-1 viability, CellTiter-Glo ATP luminescence, 72 h; Potency, µM (doses to about 46.1 µM), hits mostly cytotoxic; actives 1.4% (n = 400,000); also: % is scaled to controls: 0 for no effect and ±100 for the full control effect; nearly all actives have a fitted effect of over 60% in size
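Luminescent ATP read-out (CellTiter-Glo) measures survival of drug-naive KB-3-1 cells after 72 h compound exposure at 37 °C. Titration series was screened from lowest to highest concentration, with DMSO vehicle plates as background controls.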
KB-V1 MDR tox: qHTS assay for MDR1-selective chemotherapeutics: Primary screen using the drug-selected MDR subline cells KB-V1 | Potency, µM (top dose mostly 46.1 µM), hits mostly cytotoxic | actives 3.4% (n = 400,000) | KB-V1 MDR cells viability, CellTiter-Glo, 72 h; also: % is scaled to controls: 0 for no effect and ±100 for the full control effect; nearly all actives have a fitted effect of over 60% in size
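qHTS viability screen in drug-selected KB-V1 MDR cells: 72 h compound treatment at 37 degrees C, ATP luminescence end point.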
ELG1 repair inh: qHTS screen for small molecules that inhibit ELG1-dependent DNA repair in human embryonic kidney (HEK293T) cells expressing luciferase-tagged ELG1. HEK293T ELG1-luciferase reporter, luminescence, 16 h; DNA damage induced by 5-fluorouridine. Potency, µM (series often up to 46.1 µM), inactives show top-dose activity change, negative = inhibition, usual class: inhibitors. actives 2.3% (n = 330,000). AID 504467, 2011; also: % is scaled to controls: 0 for no effect and ±100 for the full control effect; nearly all actives have a fitted effect of over 55% in size
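Overnight (16 hr) co-exposure of 2,000 cells/well to 5-fluorouridine and compound at 37 °C preceded detection. Luciferase was quantified via ONE-Glo luminescence; loss of signal denotes inhibition.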
MCF10A rereplic: A quantitative high throughput screen for small molecules that induce DNA re-replication in MCF 10a normal breast cells; MCF 10A DNA re-replication, Hoechst nuclear intensity, 48 h; Potency, µM (series often up to 46.1 µM), for the others: at the highest dose activity, positive = re-replication, hits mostly activators; actives 2.9% (n = 350,000); also: % of control where 0% means no effect; nearly all actives have a fitted effect of over 50% in size
ELG1 FLuc counter: qHTS screen for small molecules that inhibit ELG1-dependent DNA repair: Hit Confirmation in Cell-Based Luciferin Assay | actives 3% (n = 350) | Potency, µM (series often up to 46.1 µM), for inactives: at the top dose activity change, negative = inhibition, usual class: inhibitors | shares compounds with ELG1 repair inh | cell-free firefly luciferase luminescence counter-screen, ViewLux; also: % is scaled to controls: 0 for no effect and ±100 for the full control effect
ELG1 Luc conf: HTS assay for small molecules that inhibit ELG1-dependent DNA repair in human embryonic kidney (HEK293T) cells expressing luciferase-tagged ELG1: Hit Confirmation; shares compounds with ELG1 repair inh; HEK293T ELG1-luciferase levels, luminescence; cells co-treated with 5-fluorouridine; Potency, µM (series often up to 46.1 µM), inactives show top-dose activity change, negative = inhibition, actives largely listed as inhibitors; actives 68% (n = 670); AID 624248, 2012; also: % is scaled to controls: 0 for no effect and ±100 for the full control effect; nearly all actives have a fitted effect of over 55% in size
Target sequence (Q96QE3 whole entry, looked up): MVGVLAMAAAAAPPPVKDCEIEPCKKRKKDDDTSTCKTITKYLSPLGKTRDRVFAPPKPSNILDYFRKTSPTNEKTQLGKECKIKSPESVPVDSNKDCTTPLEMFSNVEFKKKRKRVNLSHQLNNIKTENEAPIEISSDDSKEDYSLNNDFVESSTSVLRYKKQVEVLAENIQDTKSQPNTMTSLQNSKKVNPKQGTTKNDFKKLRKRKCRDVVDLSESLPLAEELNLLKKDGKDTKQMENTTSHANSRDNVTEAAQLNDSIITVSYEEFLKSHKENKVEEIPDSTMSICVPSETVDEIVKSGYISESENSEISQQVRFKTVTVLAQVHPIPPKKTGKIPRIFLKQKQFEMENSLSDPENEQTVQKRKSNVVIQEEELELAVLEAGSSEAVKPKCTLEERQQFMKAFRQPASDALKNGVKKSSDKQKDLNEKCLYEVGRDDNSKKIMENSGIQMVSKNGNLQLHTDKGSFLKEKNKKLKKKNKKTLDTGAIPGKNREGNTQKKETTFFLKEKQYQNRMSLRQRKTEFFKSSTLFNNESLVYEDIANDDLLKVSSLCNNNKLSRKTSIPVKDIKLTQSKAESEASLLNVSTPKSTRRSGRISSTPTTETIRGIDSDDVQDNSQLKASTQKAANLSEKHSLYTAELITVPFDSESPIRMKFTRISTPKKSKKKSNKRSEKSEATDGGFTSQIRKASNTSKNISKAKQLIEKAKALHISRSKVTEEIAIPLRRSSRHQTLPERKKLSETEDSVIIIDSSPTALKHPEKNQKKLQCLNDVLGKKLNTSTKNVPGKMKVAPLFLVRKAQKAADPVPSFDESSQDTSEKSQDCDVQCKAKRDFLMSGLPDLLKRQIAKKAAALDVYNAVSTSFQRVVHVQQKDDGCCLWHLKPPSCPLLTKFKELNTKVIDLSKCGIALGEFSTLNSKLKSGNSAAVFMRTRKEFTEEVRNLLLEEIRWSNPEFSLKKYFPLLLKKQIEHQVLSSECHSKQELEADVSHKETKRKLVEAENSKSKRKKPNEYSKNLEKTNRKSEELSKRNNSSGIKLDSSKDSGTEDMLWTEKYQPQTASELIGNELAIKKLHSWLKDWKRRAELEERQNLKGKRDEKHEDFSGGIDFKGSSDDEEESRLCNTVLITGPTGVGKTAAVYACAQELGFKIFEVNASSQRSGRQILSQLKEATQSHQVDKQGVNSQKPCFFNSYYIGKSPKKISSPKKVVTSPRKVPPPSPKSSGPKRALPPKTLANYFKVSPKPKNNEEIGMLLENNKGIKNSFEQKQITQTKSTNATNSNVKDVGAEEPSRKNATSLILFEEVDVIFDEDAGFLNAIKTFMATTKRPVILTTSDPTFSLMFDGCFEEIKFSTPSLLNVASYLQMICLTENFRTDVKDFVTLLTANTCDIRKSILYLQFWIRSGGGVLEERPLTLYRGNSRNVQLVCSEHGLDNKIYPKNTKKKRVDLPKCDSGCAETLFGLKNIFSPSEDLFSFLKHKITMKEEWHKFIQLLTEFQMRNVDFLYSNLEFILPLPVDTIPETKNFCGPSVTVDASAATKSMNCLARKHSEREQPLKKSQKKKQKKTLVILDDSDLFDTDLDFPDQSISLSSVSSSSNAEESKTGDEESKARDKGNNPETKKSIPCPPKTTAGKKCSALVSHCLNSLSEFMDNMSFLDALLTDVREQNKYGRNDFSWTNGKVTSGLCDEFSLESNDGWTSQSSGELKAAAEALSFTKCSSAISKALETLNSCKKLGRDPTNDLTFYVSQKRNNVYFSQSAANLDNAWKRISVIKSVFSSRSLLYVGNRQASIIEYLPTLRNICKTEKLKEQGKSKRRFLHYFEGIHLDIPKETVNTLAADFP
ELG1 MMS Luc: confirmation of human ELG1 repair inhibitors, MMS stimulated. actives 53% (n = 670). shares compounds with ELG1 repair inh. Potency, µM (doses to about 46.1 µM), inactives show at the highest dose activity change, negative = inhibition, hits mostly inhibitors. HEK293T luciferase-tagged ELG1 level, MMS stimulated; also: % is scaled to controls: 0 for no effect and ±100 for the full control effect; nearly all actives have a fitted effect of over 60% in size
ELG1 5-FU: qHTS screen for small molecules that inhibit ELG1-dependent DNA repair: Hit Confirmation with 5FU Viability. shares compounds with ELG1 repair inh. cell viability with 5-FU, ELG1-dependent repair. Potency, µM (series often up to 46.1 µM), inactives show at the top dose activity change, negative = viability loss, actives largely listed as cytotoxic. 670 tested, under 10 active. AID 624250, 2012;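 also: ELG1-luc HEK293T cells cotreated with 5-fluorouridine at 10 µM final; viability measured 16 h after compound addition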
ELG1 MMS viab: qHTS screen for small molecules that inhibit ELG1-dependent DNA repair: Hit Confirmation with MMS Viability; Potency, µM (titrated, usually from 46.1 µM), for the others: top-dose activity change, negative = viability loss, hits mostly cytotoxic; Cell viability with MMS, ELG1-dependent DNA repair; shares compounds with ELG1 repair inh; actives 33% (n = 670); AID 624251, 2012;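 also: ELG1-luc HEK293T cells co-treated with 10 µM MMS; viability read 16 h after compound addition; % is scaled to controls: 0 for no effect and ±100 for the full control effect; nearly all actives have a fitted effect of over 60% in size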
ELG1 unstim viab: qHTS screen for small molecules that inhibit ELG1-dependent DNA repair: Hit Confirmation with Unstimulated Viability Assay; cell viability counter-screen, unstimulated, luminescence; actives 8% (n = 900); shares compounds with ELG1 repair inh; Potency, µM (titrated, usually from 45.9 µM), for inactives: at the top dose activity change, negative = loss of viability, most hits filed as cytotoxic; AID 624252, 2012;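 also: compound exposure lasted 16 hours before reading; % is scaled to controls: 0 for no effect and ±100 for the full control effect; nearly all actives have a fitted effect of over 55% in size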
FLuc enzyme: qHTS screen for small molecules that inhibit ELG1-dependent DNA repair: Hit Confirmation in Biochemical Luciferin Assay; shares compounds with ELG1 repair inh; AID 624253, 2012; purified firefly luciferase, luminescence counter-screen; Potency, µM (doses to about 57.5 µM), for the others: at the top dose activity, negative = inhibition, actives largely listed as inhibitors; actives 10% (n = 350); also: % is scaled to controls: 0 for no effect and ±100 for the full control effect
* marks the source's active call; other numbers are inactive results. Calls follow the shape of the dose curve; as a rule, active = well fitted curve in the direction sought with a large enough effect; inconclusive = small, poorly fitted or top-dose-only effect, or another doubt; inactive = no such curve, though single readings can be large; an effect the other way counts as inactive or inconclusive. Potency is read from the fitted curve at half-maximal effect.

What do the screens show for `O=C(NC1CCCN(Cc2ccc(Cl)cc2)C1)c1ccccc1-c1ncc[nH]1` (configuration not stated)?
SW480 rerep: 16%; KB-3-1 cytotox: inactive; KB-V1 MDR tox: inactive; ELG1 repair inh: 14%; MCF10A rereplic: inconclusive

Results for CC(Sc1nc(N2CCOCC2)c2c(c1C#N)CC(C)(C)OC2)C(=O)Nc1ccccc1 (configuration not stated) ?
SW480 rerep: -4%; KB-3-1 cytotox: inactive; KB-V1 MDR tox: inconclusive; ELG1 repair inh: 2.9µM*; MCF10A rereplic: -3%; ELG1 FLuc counter: 17%; ELG1 Luc conf: 1.8µM*; ELG1 MMS Luc: -11%; ELG1 5-FU: inconclusive; ELG1 MMS viab: inconclusive; ELG1 unstim viab: 8%; FLuc enzyme: 1%

How did O=C1CCCc2c1nc(-c1ccc(F)cc1)n2O do in these assays?
SW480 rerep: -19%; KB-3-1 cytotox: inactive; KB-V1 MDR tox: inactive; ELG1 repair inh: -4%; MCF10A rereplic: 4%

Results for CCOc1ccc2cc(C#N)c(SCC(=O)N3CCOCC3)nc2c1 ?
SW480 rerep: -3%; KB-3-1 cytotox: inactive; KB-V1 MDR tox: inconclusive; ELG1 repair inh: inconclusive; MCF10A rereplic: 1%; ELG1 FLuc counter: 85%; ELG1 unstim viab: inconclusive; FLuc enzyme: 6%

Results for Cc1cc(C(=O)CSc2nc(N)cc(=O)[nH]2)c(C)n1-c1ccc(OC(F)F)cc1 ?
SW480 rerep: -3%; KB-3-1 cytotox: inconclusive; KB-V1 MDR tox: inconclusive; ELG1 repair inh: inconclusive; MCF10A rereplic: 6%; ELG1 Luc conf: -6%; ELG1 MMS Luc: 1.6µM*; ELG1 5-FU: -16%; ELG1 MMS viab: 1.6µM*; ELG1 unstim viab: inconclusive

What do the screens show for `CN(CC(=O)NCc1ccco1)CC(=O)Nc1ccc(F)c(F)c1F`?
SW480 rerep: 0%; KB-3-1 cytotox: inactive; KB-V1 MDR tox: inactive; ELG1 repair inh: inconclusive; MCF10A rereplic: -53%

What do the screens show for `O=S(=O)(c1c(Cl)cc(Br)cc1Cl)N1CCN(C(=S)NC2CC2)CC1`?
SW480 rerep: 0%; KB-3-1 cytotox: inactive; KB-V1 MDR tox: inactive; ELG1 repair inh: 4.1µM*; MCF10A rereplic: inconclusive; ELG1 Luc conf: 4µM*; ELG1 MMS Luc: 16µM*; ELG1 5-FU: inconclusive; ELG1 MMS viab: 14µM*; ELG1 unstim viab: -12%

How did COc1cc(Cl)c(C)cc1NC(=O)CN(C)Cc1cccc(OC)c1OC do in these assays?
SW480 rerep: 13%; KB-3-1 cytotox: inactive; KB-V1 MDR tox: inconclusive; ELG1 repair inh: 2.6µM*; MCF10A rereplic: inconclusive; ELG1 Luc conf: 25µM*; ELG1 MMS Luc: 16µM*; ELG1 5-FU: 6%; ELG1 MMS viab: 14µM*; ELG1 unstim viab: inconclusive

What do the screens show for `CCOC(=O)CSc1nnc2c3ccccc3n(CC)c2n1`?
SW480 rerep: -10%; KB-3-1 cytotox: inactive; KB-V1 MDR tox: inactive; ELG1 repair inh: -4%; MCF10A rereplic: inconclusive

How did Nc1nc(SCC(=O)N2CCCc3ccccc32)n(-c2ccccc2)n1 do in these assays?
SW480 rerep: -7%; KB-3-1 cytotox: inactive; KB-V1 MDR tox: inconclusive; ELG1 repair inh: -12%; MCF10A rereplic: -2%

How did C=CCn1c(SCC(=O)N2CCc3ccccc3C2)nc2sc(C)c(C)c2c1=O do in these assays?
SW480 rerep: inconclusive; KB-3-1 cytotox: inactive; KB-V1 MDR tox: inactive; ELG1 repair inh: inconclusive; MCF10A rereplic: inconclusive

What do the screens show for `CCOc1cc(/C=C(/C#N)c2nc3ccccc3[nH]2)ccc1OCc1ccc(C(=O)O)o1`?
SW480 rerep: -2%; KB-3-1 cytotox: inconclusive; KB-V1 MDR tox: inactive; ELG1 repair inh: 6%; MCF10A rereplic: 26%

What do the screens show for `Cc1cc2cc3c(cc2nc1SCC(=O)N1CCOCC1)OCO3`?
SW480 rerep: 0%; KB-3-1 cytotox: inactive; KB-V1 MDR tox: inactive; ELG1 repair inh: 1%; MCF10A rereplic: 18%; ELG1 FLuc counter: 32%; ELG1 unstim viab: -1%; FLuc enzyme: -10%

How did CCCC[n+]1c(/C=C/c2c(OC)cc(OC)cc2OC)ccc2ccccc21 do in these assays?
KB-3-1 cytotox: inactive; KB-V1 MDR tox: inactive
